# According to PubChem BioAssay (NCI):
# Several values for one entry are separate records, joined by “and”; a condition that tells them apart may be missing. Identical values can stand only once. About 83,000 compounds went through this panel and 20% of them were active in at least one assay; those are over-represented in the sample as a whole.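 How to read the values: 0–100, growth inhibition (40 = 60% inhibited); 0, no net growth; -100 to 0, cell death (-40 = 40% of starting cells died; -100 = all dead).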 Activity calls are given as the source filed them.
# Test system: NCI-H23 lung
# Assay: NCI-60 one-dose screen, 48 h (100 = growth as untreated, 0 = no growth, -100 = all killed)
# Conditions: 10 µM unless noted
# Procedure: Growth inhibition of the NCI-H23 human Non-Small Cell Lung tumor cell line is measured as a screen for anti-cancer activity. Cells are grown in 96 well plates and exposed to the test compound for 48 hours. Compounds are tested at a single concentration, which is 10^-5 M for most compounds. The reported endpoint is percent growth (GI% or GIPRCNT), where numbers from 0 - 100% represent growth inhibition, and numbers from -100% - 0 represent cell death. For example, a value of 40 represents 60% growth inhibition. A value of 0 means no net growth occurred over the course of the experiment. A value of -40 indicates 40% of cells at the beginning of the experiment died by the end of the experiment. A value of -100 means all cells are dead at the end of the experiment.
# NCI-60 Human Tumor Cell Lines Screen was performed using the standard one-dose NCI protocol, which is described in more detail at https://dtp.cancer.gov/discovery_development/nci-60/default.htm.
# Compounds with GIPRCNT values below 10 were considered active. Activity score was based on GIPRCNT using the following formula: […]
# Score is 0 for GIPRCNT values of 100 or above, 50 for GIPRCNT values of 0, and 100 for GIPRCNT values of -100.
row,SMILES,growth
1,c1ccc(CSc2nnc(-c3ccc4nc(-c5ccccc5)[nH]c4c3)o2)cc1,68% (inactive)
2,CCOc1ccc2[nH]c(=O)c(C(c3nnnn3CC3CCCO3)N3CCN(Cc4ccccc4)CC3)cc2c1 (stereo not given),76.6% (inactive)
3,O=C(COc1ccc(/C=C2/C(=O)Nc3ccc(Cl)cc32)cc1)Nc1ccc(Br)cc1,-53.6% (active)
4,Cc1ccc(C(C(=O)NC2CCCCC2)N(Cc2ccccc2Cl)C(=O)c2ccc(CN3CCOCC3)o2)o1 (stereo not given),93.8% (inactive)
5,Cc1[nH]nc2ccc3nc(-c4cnn(CCO)c4)c4c(c3c12)CCCC4,52.7% (inactive)
6,COc1c(F)ccc(C(=O)Nc2ccc3nc(NC(=O)C4CCCN(S(=O)(=O)c5ccc(C(C)(C)C)cc5)C4)sc3c2)c1F (stereo not given),66.6% (inactive)
7,O=C(CCl)Nc1ccc(C(=O)/C=C/c2cc3ccccc3nc2Cl)cc1,-83.6% (active) and 34.9% (inactive)
8,O=C1/C(=C/C=C/c2ccco2)SC(=S)N1CC(=S)C1C=CS(=O)(=O)C1 (stereo not given),83.1% (inactive)
9,Cc1nc(N)ncc1-c1ccc2ncnc(N3CCc4cc(F)c(Cl)cc43)c2c1,84.3% (inactive)
10,Cc1cn(-c2cc(NC(=O)c3ccc(C)c(-n4cc(-c5cnc6cccnn56)nn4)c3)cc(C(F)(F)F)c2)cn1,56.9% (inactive)
11,CNc1nc2ccccc2n2c(-c3ccc(O)c(O)c3)cnc12,16.1% (inactive)
12,COC(=O)c1c(C(=O)OC)c2c3ccccc3c3ccccc3n2c1C(=O)C(F)(F)F,89.1% (inactive)
13,CCCCCCCCCc1ccc(C(=O)Nc2cc(C)ccc2C(=O)OC)cc1,102% (inactive)
14,CC1=C(C(=O)OC(C)C)C(c2ccc(O)cc2)NC(=O)N1 (stereo not given),101% (inactive)
15,CCCCCCCCc1ccc(C(=O)Nc2ccc(C)c(OP(=O)(O)O)c2)cc1,101% (inactive)
16,C[C@H]1[C@@H](CC(=O)N[C@@H](Cc2coc3ccccc23)B(O)O)O[C@@H]2OC3(C)CC[C@H]4[C@H](C)CC[C@@H]1[C@@]24O3,18.6% (inactive)
17,COc1ccc(-c2cc(-c3ccccc3)c(C#N)c(=O)[nH]2)cc1S(N)(=O)=O,106% (inactive)
18,CN(C)CCCNC(=S)Nc1ccc(/C=C/c2ccc(Cl)cc2)cc1,-89.2% (active)
19,S=C(Nc1ccc(OCc2nc3ccc(Cl)cc3[nH]2)cc1)NC1CCCCC1,-68.3% (active)
20,COc1ccc(C(=O)NNC(=O)CSc2nc3sc4c(c3c(=O)n2-c2ccc(Cl)cc2)CCCC4)cc1,63.2% (inactive)

row,SMILES,growth
1,O=CNc1cccc(-n2cnc3cc(-c4ccc(O)cc4)ccc32)c1,34.6% (inactive)
2,O=C(c1ccc(O)cc1)C1[C@H](c2ccccc2Br)[C@@H](c2ccccc2)NC12C(=O)Nc1ccccc12 (stereo not given in full),34.3% (inactive)
3,O=Cc1cncc(-c2ccc3ncnc(N4CCc5cc(F)c(Cl)cc54)c3c2)c1,44.6% (inactive)
4,O=C(CSc1nnc(-c2ccc(-c3nc4ccccc4[nH]3)cc2)o1)Nc1ccc(Cl)cc1,-6.9% (active)
5,COc1ccc(-c2nc3ccc(-c4nnc(SCc5ccccc5)o4)cc3[nH]2)cc1OC,38.8% (inactive)
6,C#CCN(C)CCCOc1ccc(N(C)C(=O)c2cc(C(C)C)c(O)cc2O)cc1Cl,12.3% (inactive)
7,C=CC[n+]1cccc2c3ccccc3ccc21,27.4% (inactive)
8,Oc1cncc(-c2ccc3ncnc(N4CCc5cc(F)c(Cl)cc54)c3c2)c1,47.8% (inactive)
9,OCCn1cc(-c2nc3ccc4[nH]ncc4c3c3c2CCCC3)cn1,43.1% (inactive)
10,O=C(Cn1c(-c2ccccc2)nc2ccccc21)N=Nc1c(O)[nH]c2ccc(Cl)cc12,20.8% (inactive)
11,NCCCCn1c(SCCc2c[nH]c3ccccc23)nnc1-c1ccc2ccccc2n1,11.4% (inactive)
12,O=C(N/N=C/c1ccc(-c2cccc([N+](=O)[O-])c2)s1)c1[nH]c2ccc(Br)cc2c1-c1ccccc1,81.3% (inactive)
13,Cn1cc(-c2cc(N)n3nc(-c4c[nH]c5ccccc45)cc3n2)c2cc(Cl)ccc21,-70.7% (active)
14,NS(=O)(=O)c1cccc(Nc2nc(SCC(=O)c3ccc(F)cc3)nc3ccccc23)c1,5.36% (active)
15,O=C(CSc1nc2sc3c(c2c(=O)n1-c1ccc(Cl)cc1)CCCC3)N/N=C/C=C/c1ccccc1,-74.7% (active)
16,CC[C@]12C=CCN3CC[C@]4(C(=C(C(=O)OC)C1)Nc1cc(OC)c([C@@H]5[C@H]6O[C@H]6[C@@]6(CC)CC(C(=O)OC)=C7Nc8cc(OC)ccc8[C@@]78CCN5[C@@H]68)cc14)[C@@H]32,41.8% (inactive)
17,COc1cc(C2CC(c3ccc(Cl)cc3)=Nc3c(N)nc(N)nc3N2)ccc1Oc1nc(Nc2ccc(F)cc2)nc(N(C)C)n1 (stereo not given),76.6% (inactive)
18,COc1ccc2[nH]c(=O)c(CSc3ccccc3Nc3nccc(-c4ccc5c(c4)OCO5)n3)cc2c1,94.9% (inactive)
19,O=C(N=Nc1c(O)[nH]c2ccc(Br)cc12)c1ccc2nc(-c3ccc(Cl)cc3)[nH]c2c1,-69.4% (active)
20,COc1ccc(-c2nc3ccccc3n2CC(=O)N=Nc2c(O)[nH]c3ccc(Br)cc23)cc1,78.8% (inactive)
